Sampled rows, rich in hits. Any-hit rate of the full collection: about 12%.
G9a block – inhibitors of human histone lysine methyltransferase G9a; Q96KQ7; G9a H3K9 monomethylation, AlphaScreen, 2 h; Potency, µM (highest dose often 102 µM), for inactives: top-dose activity, negative = inhibition, usual class: inhibitors; hit rate 8.8% among 350,000; AID 504332; also: % is scaled to controls: 0 for no effect and ±100 for the full control effect; nearly all actives have a fitted effect of over 75% in size
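Step 1: enzyme (final 20 nM) with compound, 15 min RT. Step 2: substrate peptide 500 nM and SAM 20 uM, 2 h RT. Step 3: anti-H3K9me1 antibody and AlphaScreen beads, 10 min, then plate read.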
Sfp PPTase inh – Sfp phosphopantetheinyl transferase inhibition; Q9F4F7; Biochemical Sfp PPTase activity, qHTS; Potency, µM, for the others: largest response in the series, negative = inhibition, most hits filed as inhibitors; hit rate 3.5% among 310,000;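 also: the enzyme is Sfp with the accession as filed and its product quenches rhodamine fluorescence; 0% = enzyme reaction without inhibitor and -100% = no enzyme wells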
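Step 1, compound plus 15 nM Sfp-PPTase, 15 min, room temperature. Step 2, add rhodamine-CoA (5 uM) and BHQ-2-YbbR (12.5 uM). Step 3, read 525/598 nm fluorescence at 0 and 30 min.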
JMJD2A Tudor inh – JMJD2A Tudor domain (human) inhibition; O75164; AlphaScreen JMJD2A-Tudor / H3K4me3 peptide binding; Potency, µM (series often up to 114 µM), for inactives: top-dose activity change, negative = inhibition, usual class: inhibitors; hit rate 4.4% among 390,000; AID 504339; also: % is scaled to controls: 0 for no effect and ±100 for the full control effect; nearly all actives have a fitted effect of over 50% in size
L3MBTL1 inh – inhibitors of human L3MBTL1 | Q9Y468 | hit rate 0.66% among 230,000 | Potency, µM (highest dose often 57.1 µM), for the others: at the highest dose activity, negative = inhibition, actives largely listed as inhibitors | AID 485360 | AlphaScreen L3MBTL1–H3K9me1 peptide binding; also: % is scaled to controls: 0 for no effect and ±100 for the full control effect; nearly all actives have a fitted effect of over 60% in size
Target sequence (Q9Y468 whole entry, looked up): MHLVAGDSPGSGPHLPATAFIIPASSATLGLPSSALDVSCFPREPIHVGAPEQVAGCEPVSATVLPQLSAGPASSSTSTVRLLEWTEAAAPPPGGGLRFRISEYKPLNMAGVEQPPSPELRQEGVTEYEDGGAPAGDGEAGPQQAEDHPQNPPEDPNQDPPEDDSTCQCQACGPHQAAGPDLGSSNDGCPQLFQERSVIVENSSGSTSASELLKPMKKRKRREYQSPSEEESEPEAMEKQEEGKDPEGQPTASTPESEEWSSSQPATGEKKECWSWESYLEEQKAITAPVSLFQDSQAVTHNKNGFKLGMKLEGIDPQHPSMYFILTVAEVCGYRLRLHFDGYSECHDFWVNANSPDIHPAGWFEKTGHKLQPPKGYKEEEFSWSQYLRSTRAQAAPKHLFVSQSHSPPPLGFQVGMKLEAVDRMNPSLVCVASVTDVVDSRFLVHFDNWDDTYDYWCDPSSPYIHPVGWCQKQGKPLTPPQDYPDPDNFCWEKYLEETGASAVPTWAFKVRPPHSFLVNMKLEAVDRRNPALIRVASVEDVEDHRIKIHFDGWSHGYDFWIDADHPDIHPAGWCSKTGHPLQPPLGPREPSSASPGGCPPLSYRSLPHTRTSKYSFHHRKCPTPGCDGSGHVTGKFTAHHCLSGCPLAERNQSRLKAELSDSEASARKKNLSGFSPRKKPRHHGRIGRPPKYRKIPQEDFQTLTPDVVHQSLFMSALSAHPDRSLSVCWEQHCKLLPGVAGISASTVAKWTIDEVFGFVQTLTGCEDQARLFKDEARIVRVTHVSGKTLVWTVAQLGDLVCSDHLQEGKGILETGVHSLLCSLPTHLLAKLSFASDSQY
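First, the protein-peptide complex forms for 30 min at room temperature (L3MBTL1 50 nM, biotinylated H3K9me1 peptide 75 nM). Next, compounds are pin-transferred and incubated 30 min. Finally, AlphaScreen beads are added and read after 30 min.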
HP1b binding inh – inhibitors of HP1-beta chromodomain binding to methylated histone tails | P83916 | AlphaScreen HP1-beta / biotin-H3K9me3 peptide binding | Potency, µM (series often up to 114 µM), for the others: at the highest dose activity change, negative = inhibition, hits mostly inhibitors | hit rate 0.56% among 390,000; also: nearly all actives have a fitted effect of over 70% in size
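AlphaScreen: HP1-beta (50 nM) preformed 30 min with biotin-H3(1-18)K9me3 peptide (50 nM) in PBS pH 7.4, 0.01% Tween-20. Compound added for 30 min at RT, then streptavidin donor/nickel chelate acceptor beads (10 ug/mL) for 30 min.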
BAZ2B block – blocks human BAZ2B | Potency, µM (doses to about 114 µM), inactives show at the highest dose activity change, negative = inhibition, most hits filed as inhibitors | AlphaScreen BAZ2B-H3K14Ac peptide displacement | Q9UIF8 | hit rate 4.4% among 360,000; also: % is scaled to controls: 0 for no effect and ±100 for the full control effect; nearly all actives have a fitted effect of over 60% in size
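Multi-concentration screen (max 110 uM) measuring displacement of acetylated histone H3 peptide from BAZ2B by AlphaScreen, using 50 nM protein, 50 nM peptide and 10 ug/mL streptavidin donor plus Ni-chelate acceptor beads.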
* hit, by the source's call; u = inconclusive; x = no result shown; ! = not confirmed by another sample; [ ] = dose if it differs, or a comment. Calls follow the shape of the dose curve; as a rule, active = well fitted curve in the direction sought with a large enough effect; inconclusive = small, poorly fitted or top-dose-only effect, or another doubt; inactive = no such curve, though single readings can be large; an effect the other way counts as inactive or inconclusive. Potency is read from the fitted curve at half-maximal effect.

SMILES	G9a block	Sfp PPTase inh	JMJD2A Tudor inh	L3MBTL1 inh	HP1b binding inh	BAZ2B block
CN1C(=O)/C(=C/c2cccn2-c2ccc3ccccc3c2)C(=O)NC1=S	u	56µM*	u	u	-27%	45µM*
COc1ccccc1N1C(=O)NC(=O)/C(=C/c2ccc([N+](=O)[O-])s2)C1=O	8.9µM*	22µM*	56µM*	x	u	35µM*
O=C1CN=C(c2ccccc2)c2cc(Cl)ccc2N1CC1CC1	-39%[12.7 µM]	16%	x	x	x	x
Cc1nc(N)sc1CCN	35%[59 µM]	0%	x	x	x	x
CCCC(C)c1nnc(NC(=O)CCS(=O)(=O)c2ccccc2)s1 (centres undefined)	4µM*	18µM*	50µM*	x	u	u
CNC(=O)OCCc1n(C)cc[n+]1C	14µM*	-6%	-17%	9%	10%	0%
Cc1cc(C)cc(N2C(=O)NC(=O)/C(=C\c3cccn3-c3ccc(Cl)cc3)C2=O)c1	-24%[59 µM]	-1%	-9%	28%	16%	-4%
C[C@@H]1CC([C@H](O)CC2CC(=O)NC(=O)C2)C(=O)[C@@H](C)C1 (some centres undefined)	40%[59 µM]	32%	x	x	x	x
O=C(N/N=C/c1c(O)n(Cc2ccco2)c(=O)[nH]c1=O)c1ccccc1	x	u	79µM*	x	27%	79µM*
CC1CCCCN1CCNS(=O)(=O)c1ccc2c(c1)oc(=O)n2C (centres undefined)	u	11%	-15%	-16%	23%	2%
CN(C)c1ccc(NC(=O)CN2C(=O)CN=C(c3ccccc3)c3cc(Cl)ccc32)cc1	40µM*	79µM*	28µM*	x	u	35µM*
c1ccc2c(c1)OC[C@@H](C1=NCCN1)O2	8%[21.5 µM]	2%	x	x	x	x
C=CCN1CC[C@]23c4c5ccc(O)c4O[C@@H]2/C(=N/N=C2\CC[C@@]4(O)C6Cc7ccc(O)c8c7[C@@]4(CCN6CC=C)[C@@H]2O8)CC[C@@]3(O)C1C5	13µM*!	x	x	x	x	x
Cn1c(O)c(C(=Nc2ccc(F)cc2)c2ccccc2Cl)c(=O)n(C)c1=O	x	-1%	-22%	-8%	5%	-38%
CC1=C[C@H]2[C@]3(O)C(C=C(CO)C[C@]2(O)C1=O)[C@@H]1C(C)(C)[C@]1(O)[C@H](O)[C@H]3C (some centres undefined)	x	4%	x	x	x	x
O=c1oc2ccccc2c(O)c1Cc1c(O)c2ccccc2oc1=O	25%[21.5 µM]	-8%	x	x	x	x
Cc1ccc2nsnc2c1NS(=O)(=O)c1c(C)ccc2nsnc12	50µM*	-9%	-27%	-6%	20%	u
CN1C(=O)C(=Cc2ccccc2OCCOc2ccc([N+](=O)[O-])cc2)C(=O)N(C)C1=O	10µM*	71µM*	u	x	19%	50µM*
O=C1NC(=O)N(c2ccccc2F)C(=O)/C1=C/c1ccc(Sc2nc3ccccc3[nH]2)o1	6.3µM*	50µM*	22µM*	u	u	32µM*
O=P1(N(CCCl)CCCl)NCCCO1 (centres undefined)	18µM*!	-9%	-26%	x	24%	0%
N#CC(C#N)=Cc1cc(O)c(O)c(O)c1	8.9µM*	50µM*	x	x	x	x
COc1ccc(C(=O)O)cc1OC	-58%[2.33 µM]	5%	-7%	x	20%	x
CCCCCCCCCCCCCCCC[n+]1ccccc1	-35%[2.33 µM]	50µM*!	-9%	x	65%	x
COc1cccc(-n2c(CN3CCN(C)CC3)nc3ccc([N+](=O)[O-])cc3c2=O)c1	u	7.9µM*	-17%	-5%	2%	-33%
Cc1ccccc1-n1c(O)c(C(c2ccncc2)c2c(O)n(-c3ccccc3C)c(=O)[nH]c2=O)c(=O)[nH]c1=O	25µM*	-22%	-11%	x	22%	u
SMILES	G9a block	Sfp PPTase inh	JMJD2A Tudor inh	L3MBTL1 inh	HP1b binding inh	BAZ2B block
COc1ccc(-c2n[nH]c(=S)n2-c2ccc3c(c2)OCCO3)cc1OC	x	u	3.2µM*	6%	8%	-10%
COc1ccc(Cn2c(O)c(/C=N/NC(=O)c3ccncc3)c(=O)[nH]c2=O)cc1	u	9%	u	-8%	48%	u
CCCC1(CCC)C(=O)NC(=NCc2ccccc2)NC1=O	45µM*	-7%	-10%	0%	1%	3%
S=c1[nH]nc(C2CC2)n1Cc1ccco1	2.5µM*	-16%	22µM*	x	8%	1%
N[C@@H](CCP(=O)(O)O)C(=O)O	x	-16%	x	x	x	x
COc1cc(/C=N/NC(=O)c2cnccn2)cc(OC)c1OC	u	-5%	9%	1%	-7%	-6%
C[C@]12CC[C@@H](O)CC1CCC1C2CC[C@]2(C)C(=O)CC[C@@H]12 (some centres undefined)	31%[12.7 µM]	x	x	x	x	x
O=C1NC(=O)[C@]2(Cc3ccccc3N3CCN(c4ccccc4)CC32)C(=O)N1c1ccccc1 (some centres undefined)	3.2µM*	-3%	u	-4%	14%	-31%
Cn1c(=O)cc(OCC(=O)N2CCN(C3CCCCC3)CC2)c2ccccc21	-1%[59 µM]	17%	-19%	6%	30%	6%
C=C(C)[C@]12C[C@@H](C)[C@@]34O[C@](Cc5ccccc5)(O[C@@H]1[C@@H]3C=C(COC(=O)Cc1ccc(O)c(OC)c1)C[C@]1(O)C(=O)C(C)=C[C@@H]41)O2	u	22%	x	x	x	x
CCOC(=O)c1c(C)[nH]c(C)c1S(=O)(=O)N1CCC(C(=O)N2CCN(c3ccc(Cl)cc3)CC2)CC1	6%[59 µM]	x	u	x	-7%	u
COP(=S)(OC)Oc1ccc(S(=O)(=O)N(C)C)cc1	10µM*	35µM*	x	x	x	x
Cc1ccc(-n2c(O)c(/C=N/c3ncc(Br)cc3Br)c(=O)[nH]c2=O)cc1	9%[59 µM]	-10%	-14%	8%	4%	u
O[C@@H]1CCCC[C@@H]1N1CCC(c2ccccc2)CC1	22%[59 µM]	13%	x	x	x	x
Cc1cc(C)cc(N2C(=O)/C(=C\c3ccc(N4CCN(C)CC4)o3)C(=O)NC2=S)c1	u	-1%	-32%	-22%	u	35µM*
C[CH2][Hg][S]c1ccccc1C(=O)O	u	16µM*	18µM*	x	u	x
CCCCCCC(=O)OC1CC(C)(C)NC(C)(C)C1	2%[59 µM]	-5%	x	x	x	x
CC(C)(C)c1ccc(C(=O)NCCN2CCOCC2)cc1	x	x	-16%	x	44%	x
CCN1C(=O)/C(=C/c2ccc(N(CC)CC)cc2OC)C(=O)NC1=S	35µM*	u	-24%	-1%	7%	u
O=[N+]([O-])/C=C/c1c(Cl)cccc1Cl	x	x	40µM*	x	3%	x
S=C=S	3%[59 µM]	24%	x	x	x	x
Fc1ccc(CNCCc2c[nH]c3ccccc23)cc1	u	2%	u	-11%	26%	u

Bioassay records from PubChem.
